# Assay outcomes (PubChem BioAssay)
# TSHR antag: antagonists of human thyroid stimulating hormone receptor; TSHR-expressing cells, TSH-stimulated cAMP HTRF, 2 h; active compounds read low; activity change, negative = inhibition, % at 11.5 µM; 0.2% of 330,000 active; AID 504810;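 active means activity change below a set negative limit, meaning inhibition stronger than a set level, cut at about -70% in these data; inconclusive means activity change between two set negative limits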
#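 Antagonism was scored as loss of TSH-driven cAMP in TSHR cells, stimulated with 4nM TSH (EC80) for 2 hours at 37 deg C and detected by homogeneous HTRF competition immunoassay.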
# RORgamma inh: inhibitors of mouse ROR gamma transcriptional activity. Potency, µM (highest dose often 53.6 µM), usual class: inhibitors. 5.4% of 310,000 active. Drosophila S2 Gal4-RORgamma UAS-luciferase reporter, 20 h. P51450; further: nearly all actives have a fitted effect of over 60% in size
# Target sequence (P51450 whole entry, looked up, the tested form may be a part): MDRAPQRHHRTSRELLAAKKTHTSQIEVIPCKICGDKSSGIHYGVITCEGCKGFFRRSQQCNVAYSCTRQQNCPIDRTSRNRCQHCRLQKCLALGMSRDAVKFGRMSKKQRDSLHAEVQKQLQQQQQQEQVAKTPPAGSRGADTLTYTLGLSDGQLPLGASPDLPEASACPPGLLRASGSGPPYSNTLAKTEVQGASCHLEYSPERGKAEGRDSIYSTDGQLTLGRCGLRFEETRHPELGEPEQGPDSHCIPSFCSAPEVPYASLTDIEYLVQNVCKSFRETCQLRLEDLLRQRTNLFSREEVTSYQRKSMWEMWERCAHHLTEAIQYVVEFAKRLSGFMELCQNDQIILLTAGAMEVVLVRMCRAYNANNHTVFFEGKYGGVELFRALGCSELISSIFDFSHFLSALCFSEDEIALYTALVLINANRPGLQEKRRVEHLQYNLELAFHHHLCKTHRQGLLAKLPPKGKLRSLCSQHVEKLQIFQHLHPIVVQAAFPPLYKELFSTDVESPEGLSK
#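 A Gal4/UAS one-hybrid system in insect cells: metallothionein-promoter Gal4–ROR gamma fusion plus Photinus luciferase reporter. Copper sulfate 700 uM final, 20 hr ambient incubation, luminescent detection after 10 min with reagent.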
# FBPA coupling cs: counter-screen for Giardia aldolase inhibitors: coupling enzyme system; 0.67% of 290,000 active; AID 2472; activity change, negative = inhibition, % at 58.2 µM, hits read low; coupling enzyme system counterscreen, AmpLite Red fluorescence; in the data active means activity change below about -30%
#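 Counterscreen lacking aldolase: glyceraldehyde-3-phosphate coupling-enzyme reagent preincubated 10 min at RT with compound (at 57.5 uM final), then substrate/coupling system with AmpLite Red added; fluorescence read at 525/598 nm after 20 min RT.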
# VP16 counter: counter-screen for ROR gamma inhibitors: Gal4-VP16 reporter | Drosophila S2 Gal4-VP16 UAS-luciferase, luminescence, 20 h | Potency, µM (series often up to 53.6 µM), most hits filed as inhibitors | 3.5% of 310,000 active | AID 2546;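 further: Gal4-VP16 expression switched on by copper sulfate through the metallothionein promoter; nearly all actives have a fitted effect of over 50% in size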
# ELG1 DNA repair: inhibitors of ELG1-dependent DNA repair in HEK293T cells; HEK293T ELG1-luciferase reporter, luminescence, 16 h; DNA damage induced by 5-fluorouridine; Potency, µM (series often up to 46.1 µM), hits mostly inhibitors; 2.3% of 330,000 active; AID 504467; further: nearly all actives have a fitted effect of over 55% in size
#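 Step one: seed 2,000 cells per well. Step two: pin-transfer compound or DMSO alongside 5-fluorouridine. Step three: incubate 16 hr, 37 °C, 5% CO2. Step four: add ONE-Glo, wait 30 min, read luminescence.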
# Numbers stand for hits; i = inactive; ? = inconclusive; nt = no result shown; ! = not confirmed by another sample; [ ] = dose if it differs, or a comment. This is a sample that favours compounds with a hit; in the whole collection about 8% have one here. Unless noted, the call rests on the fitted dose curve; in most records, active means well fitted curve in the direction sought with a large enough effect; inconclusive means small, poorly fitted or top-dose-only effect, or another doubt; inactive means no such curve, though single readings can be large; an effect the other way counts as inactive or inconclusive.
SMILES,TSHR antag,RORgamma inh,FBPA coupling cs,VP16 counter,ELG1 DNA repair
Cc1ccc(C)c(Sc2ccc(NC(=O)CCN3C(=O)NC4(CCCC4)C3=O)cc2)c1,i,nt,nt,nt,?
O=C(CNC(=O)c1ccccn1)N=Nc1c(O)[nH]c2ccccc12,i,i,i,i,?
COc1ccc(C(=O)/C=C/C(=O)N(Cc2ccc(F)cc2)C(C(=O)NC2CCCCC2)c2ccncc2)c(O)c1 (stereo unspecified),i,i[10 µM],i,i,18µM
Cc1ccc(NC(=O)CN(C)C2CCCCC2)cc1Br,i,i,i,i,i
CCCN1CCN(C(=O)CCn2c(=O)c3cccn3c3cccnc32)CC1,i,i,i,i,i
O=C(c1ccc(F)cc1)C1CCN(CCn2c(=S)[nH]c3ccccc3c2=O)CC1,i,7.94µM!,i,14.1µM!,nt
NS(=O)(=O)c1ccc(CCNCc2ccccc2OCc2ccc(F)cc2)cc1,i,i,i,i,12µM
CN1CCN(C(=O)c2ccc(-c3cccs3)s2)CC1,i,?,i,?,?
Cc1n[nH]c(C)c1CCCCOc1ccccc1F,i,?,i,?,i
CC(C)C(C(=O)Nc1nccs1)c1ccccc1 (stereo unspecified),i,11µM,i,?,i
CCC1Oc2ccc(C)cc2N(CC(=O)NCc2cccc(OC)c2)C1=O (stereo unspecified),i,?,i,22µM,i
O=C(ONc1ccc(N=NC(=O)c2ccccc2O)cc1)c1ccccc1,i,7.08µM,i,i[0.365 µM],?
COc1cccc2c1C(=O)c1c(O)c3c(c(O)c1C2=O)C[C@@](O)(C(=O)CO)C[C@@H]3OC1CC(N)C(O)C(C)O1 (stereo partly specified),nt,i[10 µM],nt,10µM,nt
O=C(COc1ccc(Cl)cc1)N1CCN(C(=O)c2cccs2)CC1,i,7.1µM,i,18µM,i
CCn1nc(C)c(C(=O)Nc2cc(Oc3cc(C)cc(C)c3)cc([N+](=O)[O-])c2)c1C,i,?,i,i,13µM
C=CCOc1ccc(CNn2cn[nH]c2=S)cc1OCC,i,11µM,i,i,i
CC(C)C[C@@H](NC(=O)C1CCC(CNC(=O)[C@H](Cc2ccccc2)NC(=O)OC(C)(C)C)CC1)C(=O)O (stereo partly specified),i,i,i,i,i
Nc1nnc(SC2CC(=O)N(c3ccccc3)C2=O)s1 (stereo unspecified),i,5.01µM,i,10µM,i
CN(c1ccccc1)S(=O)(=O)c1ccc(Cl)c(C(=O)Nc2ccccc2N2CCOCC2)c1,i,nt,nt,nt,?
CC1CCC(NC(=O)c2ccc3c(c2)OCO3)CC1 (stereo unspecified),i,10µM,nt,?,?
O=C(O)c1ccccc1OP(=O)(O)O,nt,i,i,i,nt
c1ccc(C(c2ccccc2)N2CC[C@@]3(CCCNC3)C2)cc1,nt,i,i,i,nt
O=C(Nc1ccc(F)cc1Cl)c1ccc2c(=O)n3c(nc2c1)CCC3,i,nt,nt,nt,?
CCc1c(C)nc2ncnn2c1N1CCC(C(=O)N2CCN(c3ccccc3)CC2)CC1,i,i,i,i,i
CSc1ccccc1NC(=O)C1CC(c2ccccc2O)=NO1 (stereo unspecified),i,?,i,?,i
SMILES,TSHR antag,RORgamma inh,FBPA coupling cs,VP16 counter,ELG1 DNA repair
COc1cc(C2CC(=O)c3cnc(N4CCN(Cc5ccccc5)CC4)nc3C2)cc(OC)c1OC (stereo unspecified),i,i,i,i,3.3µM
CCCCn1c(SCc2ccc(C(=O)OC)o2)nc2cc(S(N)(=O)=O)ccc21,i,i,i,10µM,10.3µM
COc1ccc(C(=O)/C=C/C(=O)N(Cc2ccccc2OC)C(C(=O)NC2CCCCC2)c2ccncc2)c(O)c1 (stereo unspecified),i,i[10 µM],i,i,21µM
O=C(COC(=O)c1cccs1)NCCc1ccc(F)cc1,i,nt,nt,nt,i
COc1ccccc1N(CC(=O)N/N=C(\C)c1ccc(F)cc1)S(=O)(=O)c1ccccc1,i,nt,nt,nt,i
CCN(CC)S(=O)(=O)c1ccc(NC(=S)Nc2ccc(F)cc2)cc1,i,i,i,i,?
CC1Sc2ccc(S(=O)(=O)CCC(=O)N(C)Cc3ccccc3)cc2NC1=O (stereo unspecified),i,?,i,i,i
CCCCN(CCCC)S(=O)(=O)c1ccc(NC(=O)c2cccs2)cc1,i,i,i,i,23.1µM
NC(=O)C1CCN(Cc2nc3cc(Cl)ccc3c(=O)[nH]2)CC1,i,i,i,i,i
CCn1cc(CNC(=S)Nc2cccc(Cl)c2C)cn1,i,i,i,i,i
Cc1nn2c(nc(N3CCCCC3)c3ccccc32)c1C=O,i,?,i,i,?
C/C(=N\NC(=S)NCc1ccccc1)c1ccccc1F,i,1.26µM,i,i,i
Cc1cc(NC(=O)CCC(=O)N(CC(=O)NC2CCCC2)c2ccc(C(C)C)cc2)no1,i,i,i,i,i
O=C(N/N=C/c1cc(Cl)cc([N+](=O)[O-])c1O)c1ccc2c(c1)OCO2,?,0.794µM,i,0.891µM,?
O=C(NC(=S)Nc1ccc(S(=O)(=O)N2CCCCC2)cc1)c1ccccc1,i,8.91µM,i,?,?
COc1ccc(C(=O)/C=C/C(=O)N(CC(=O)NC2CCCCC2)CC2CCCO2)c(O)c1 (stereo unspecified),i,6.3µM,i,3.2µM,?
CS(=O)(=O)N(Cc1ccccc1)c1ccc(C(=O)N2CCN(c3cccc(Cl)c3)CC2)cc1,-92,i,i,i,?
COc1c(C2=CC(=O)N(C)C2=O)c2c(n1C)C(=O)c1ccccc1C2=O,nt,?,-35,10µM,nt
CCCn1c(C)nc2c(NCC(C)(C)CN(C)C)nc(C)nc21,nt,i,i,i,nt
O=C(c1cnccn1)N1CCC2(CCCN(C(c3ccccc3)c3ccccc3)C2)CC1,nt,i,i,i,nt
CC1(C)CC(NC(=O)c2ccc3c(c2)OCO3)CC(C)(C)N1,i,i,i,i,i
O=C(NNC(=O)c1ccccc1F)c1cccc(S(=O)(=O)N2CCc3ccccc32)c1,nt,nt,nt,nt,i
S=C(Nc1ccc(Br)cc1)N1CCN(c2ccccn2)CC1,i,11µM,i,?,i
CCN1C(=O)[C@@H]2[C@@H](c3ccc(SC4CCCCC4)c(OC)c3)N3CCC[C@@]3(C(=O)OC)[C@@H]2C1=O,i,nt,nt,nt,i
O=C(c1ccc(=O)[nH]n1)N1CCN(S(=O)(=O)c2ccc3ccccc3c2)CC1,i,i,i,i,16.4µM
Cc1ccc(N2CCN(C(=S)Nc3ccccc3)CC2)cc1,i,6.31µM,i,?,i
COc1cccc(-n2nnnc2SCC(=O)N2CCCc3ccccc32)c1,i,20µM,i,?,i
COc1ccc(CN(C)C(=O)c2ccc(OCC(=O)N3CCOCC3)c(OC)c2)cc1,i,nt,nt,nt,i
NNC(=O)c1oc2nc(-c3ccccc3)cc(-c3ccccc3)c2c1N,i,i,i,i,16µM
COC(=O)Nc1ccc(S(=O)(=O)NC2CCS(=O)(=O)C2)cc1 (stereo unspecified),i,i,i,i,i
